Measured values reported in PubChem BioAssay.

biological target: Nuclear receptor coactivator 1 (Homo sapiens) (UniProt Q15788); assay: NCOA1 GAL4-fusion reporter inhibition – cell-based, luminescence, quadruplicate, confirmation (AID 588820); conditions: HEK293 GAL4-SRC1 luciferase reporter, at 3.6 µM, stronger effect = higher value;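 further: 0% = DMSO wells and 100% = gossypol 36 µM treated wells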
Sequence (Q15788 whole entry, looked up, the tested form may be a part): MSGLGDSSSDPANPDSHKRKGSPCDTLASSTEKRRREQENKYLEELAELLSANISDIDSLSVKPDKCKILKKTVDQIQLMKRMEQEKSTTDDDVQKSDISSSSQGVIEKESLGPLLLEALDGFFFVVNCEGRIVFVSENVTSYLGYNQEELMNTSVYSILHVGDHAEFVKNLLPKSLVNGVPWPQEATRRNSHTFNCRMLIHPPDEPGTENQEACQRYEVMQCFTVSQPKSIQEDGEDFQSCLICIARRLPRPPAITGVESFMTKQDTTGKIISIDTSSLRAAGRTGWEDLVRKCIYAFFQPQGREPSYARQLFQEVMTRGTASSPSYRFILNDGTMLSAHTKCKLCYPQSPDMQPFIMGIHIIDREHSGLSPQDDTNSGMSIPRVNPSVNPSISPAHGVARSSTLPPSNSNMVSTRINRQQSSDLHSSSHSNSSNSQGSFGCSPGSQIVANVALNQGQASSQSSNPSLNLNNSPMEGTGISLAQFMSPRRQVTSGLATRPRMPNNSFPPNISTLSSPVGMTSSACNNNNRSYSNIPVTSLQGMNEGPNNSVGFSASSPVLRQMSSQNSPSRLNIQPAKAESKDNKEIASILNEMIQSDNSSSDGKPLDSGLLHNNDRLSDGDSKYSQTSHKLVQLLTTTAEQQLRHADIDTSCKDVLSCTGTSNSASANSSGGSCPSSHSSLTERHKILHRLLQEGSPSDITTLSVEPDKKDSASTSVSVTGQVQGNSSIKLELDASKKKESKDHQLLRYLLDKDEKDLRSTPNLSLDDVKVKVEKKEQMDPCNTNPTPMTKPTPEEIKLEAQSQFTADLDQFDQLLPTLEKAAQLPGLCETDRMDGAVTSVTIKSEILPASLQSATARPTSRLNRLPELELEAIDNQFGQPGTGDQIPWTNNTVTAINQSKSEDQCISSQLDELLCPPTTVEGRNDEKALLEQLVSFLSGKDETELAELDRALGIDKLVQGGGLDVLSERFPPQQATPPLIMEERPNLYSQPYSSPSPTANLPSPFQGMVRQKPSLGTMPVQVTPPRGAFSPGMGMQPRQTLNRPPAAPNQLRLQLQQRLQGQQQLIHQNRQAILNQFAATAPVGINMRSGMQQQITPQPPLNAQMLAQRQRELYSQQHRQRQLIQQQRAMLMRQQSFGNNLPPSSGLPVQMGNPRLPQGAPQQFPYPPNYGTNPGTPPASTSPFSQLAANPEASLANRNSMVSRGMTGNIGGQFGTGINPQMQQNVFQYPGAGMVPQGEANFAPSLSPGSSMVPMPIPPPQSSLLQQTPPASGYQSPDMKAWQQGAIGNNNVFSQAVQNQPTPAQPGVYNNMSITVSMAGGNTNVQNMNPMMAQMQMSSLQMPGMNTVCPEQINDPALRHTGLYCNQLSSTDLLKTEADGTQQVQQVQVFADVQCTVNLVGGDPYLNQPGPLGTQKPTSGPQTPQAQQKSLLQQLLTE

inhibition, inactive:
CN1CCN(CCC(=O)N/N=C/c2cc3c(cc2[N+](=O)[O-])OCO3)CC1 -2.3%
O=C(Nc1ccc2c(c1)OCCO2)C(c1cc2ccccc2o1)N1CCN(C/C=C/c2ccccc2)CC1 (stereo not given) -6.79%
COc1cccc(OCCn2cc(C(C)=O)c3ccccc32)c1 10.7%
Cc1sc2ncn3ncnc3c2c1C 37.9%
O=C(Nc1ccn(Cc2c(F)c(F)c(F)c(F)c2F)n1)c1ccc(COc2ccccc2Cl)cc1 3.66%
COc1ccc(CCn2c(-c3ccco3)nc3ccccc3c2=O)cc1OC -30.6%
Cc1nn(-c2ccccc2)c(N2CCCC2)c1/C=N/NC(=S)Nc1ccc(F)cc1 3.12%
Cc1cc([N+](=O)[O-])nn1CCCC(=O)Nc1ccc(Cl)cc1Cl -11.6%
CCc1ccc(NC(=O)c2ccc(F)c(S(=O)(=O)N(CC)c3ccccc3)c2)cc1 3.58%
Cc1ccc(NS(=O)(=O)c2ccc(C(=O)NC3CCN(Cc4ccccc4)CC3)cc2)cc1 -9.12%
NS(=O)(=O)c1ccc(CNC(=O)c2cnccn2)cc1 -22.2%
N#Cc1cc2ccncc2c2ccccc12 30.8%
COCCn1c(C)cc(C(=O)CSc2nc3ccccc3s2)c1C -45.7%
Cc1ccccc1-c1ccc(CN2C(C)C(=O)N(Cc3cn(Cc4ccco4)nn3)CCS2(=O)=O)cc1 (stereo not given) 7.13%
Cc1cccc(C)c1NC(=S)N(CCN(C)C)Cc1cccs1 -19.4%
